Test results published in PubChem BioAssay (NCATS).
Records with an inconclusive call do not appear. The source made the active and inactive calls. Calls come from the whole dose curve; as a rule, active = well fitted curve in the direction sought with a large enough effect; inconclusive = small, poorly fitted or top-dose-only effect, or another doubt; inactive = no such curve, though single readings can be large; an effect the other way counts as inactive or inconclusive.

Key:
[1] = test system: CRL-7250; assay: Cytotoxic Profiling of Annotated Libraries Using Quantitative High-Throughput Screening (AID 1296008); conditions: Five cell lines viability, CellTiter-Glo ATP luminescence, 48-72 h; max response: active compounds read low; note: nearly all actives have a fitted effect of over 60% in size; note: potency is the fitted concentration of half-maximal effect
Outline: (§1)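 Compounds were pin-transferred onto cells and incubated 48 or 72 hr at 37 degree Celsius, 95% humidity. CellTiter-Glo was added, plates sat 10 min at room temperature, then ATP-coupled luminescence was imaged as the viability read-out.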

[2] = test system: HEK293; assay: as above; conditions: Five cell lines viability, CellTiter-Glo ATP luminescence, 48-72 h; max response: active compounds read low
Outline: as §1

[3] = test system: HaCat; assay: as above; conditions: Five cell lines viability, CellTiter-Glo ATP luminescence, 48-72 h; max response: active compounds read low
Outline: as §1

[4] = test system: KB-3-1; assay: as above; conditions: Five cell lines viability, CellTiter-Glo ATP luminescence, 48-72 h; max response: active compounds read low
Outline: as §1

[5] = test system: NIH3T3; assay: as above; conditions: Five cell lines viability, CellTiter-Glo ATP luminescence, 48-72 h; max response: active compounds read low
Outline: as §1

[6] = test system: HACAT; assay: qHTS assay to identify novel small-molecules to repurpose for Merkel cell carcinoma treatment (AID 1296009); conditions: MCC and control cell lines, CellTiter-Glo viability, 72 h; at 44.8 µM (top of the series) unless noted; note: nearly all actives have a fitted effect of over 60% in size
Outline: (§2)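 qHTS format: cells treated with library compounds in DMSO across 8 (NPC) or 11 (MIPE) concentrations. Readout after 72 hr at 37 degree celsius was CellTiter-Glo luminescence.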

[7] = test system: MCC-13; assay: as above; conditions: MCC and control cell lines, CellTiter-Glo viability, 72 h; series mostly up to 46 µM
Outline: as §2

[8] = test system: MCC-26; assay: as above; conditions: MCC and control cell lines, CellTiter-Glo viability, 72 h; series mostly up to 46 µM
Outline: as §2

[9] = test system: MKL-1; assay: as above; conditions: MCC and control cell lines, CellTiter-Glo viability, 72 h; series mostly up to 46 µM
Outline: as §2

[10] = test system: MKL-2; assay: as above; conditions: MCC and control cell lines, CellTiter-Glo viability, 72 h; series mostly up to 46 µM
Outline: as §2

[11] = test system: UISO; assay: as above; conditions: MCC and control cell lines, CellTiter-Glo viability, 72 h; series mostly up to 46 µM
Outline: as §2

[12] = test system: WaGa; assay: as above; conditions: MCC and control cell lines, CellTiter-Glo viability, 72 h; series mostly up to 46 µM
Outline: as §2

[13] = test system: C33A; assay: Primary qHTS to identify gynecologic anti-cancer compounds using libraries of approved drugs and bioactive compounds (AID 1345084); conditions: Gynecologic cancer cell panel viability, ATPlite luminescence, 48 h; series mostly up to 57.5 µM; note: nearly all actives have a fitted effect of over 55% in size
Outline: (§3)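 Cytotoxicity screen measuring ATP content by luciferase luminescence. Each compound is applied at five concentrations for 48 h at 37 C with 5% CO2.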

[14] = test system: CAOV3; assay: as above; conditions: Gynecologic cancer cell panel viability, ATPlite luminescence, 48 h; series mostly up to 57.5 µM
Outline: as §3

[15] = test system: CASKI; assay: as above; conditions: Gynecologic cancer cell panel viability, ATPlite luminescence, 48 h; series mostly up to 57.5 µM
Outline: as §3

[16] = test system: Es-2; assay: as above; conditions: Gynecologic cancer cell panel viability, ATPlite luminescence, 48 h; series mostly up to 57.5 µM
Outline: as §3

[17] = test system: HeLa; assay: as above; conditions: Gynecologic cancer cell panel viability, ATPlite luminescence, 48 h; series mostly up to 57.5 µM
Outline: as §3

[18] = test system: Hek293T; assay: as above; conditions: Gynecologic cancer cell panel viability, ATPlite luminescence, 48 h, control line for the selectivity index; series mostly up to 57.5 µM
Outline: as §3

[19] = test system: HEK293T; assay: qHTS assay to identify novel small-molecules to repurpose for Merkel cell carcinoma treatment (AID 1296009); conditions: MCC and control cell lines, CellTiter-Glo viability, 72 h; at 44.8 µM (top of the series) unless noted; note: nearly all actives have a fitted effect of over 60% in size
Outline: as §2

[20] = test system: NIH3T3; assay: as above; conditions: MCC and control cell lines, CellTiter-Glo viability, 72 h; at 44.8 µM (top of the series) unless noted
Outline: as §2
% is set by controls: 0 for no effect and ±100 for the full control effect.

CCCCCN(CCCCC)C(=O)C(CCC(=O)O)NC(=O)c1ccc(Cl)c(Cl)c1 (stereo unspecified)
inactive: max response [1] -3.52% | max response [2] -9.3% | outcome [3] | max response [4] -8.56% | max response [5] -0.48% | outcome [6] | Potency [7] | Potency [8] | Potency [9] | Potency [10] | Potency [11] | Potency [12] | Potency [13] | Potency [14] | Potency [15] | Potency [16] | Potency [17] | Potency [18]

CN(C)C(=O)Oc1cccc([N+](C)(C)C)c1
inactive: outcome [1] | outcome [2] | outcome [3] | max response [4] 3.68% | max response [5] 1.77% | outcome [6] | outcome [19] | Potency [7] | Potency [8] | Potency [10] | Potency [11] | Potency [12] | Potency [13] | Potency [15] | Potency [16] | Potency [17] | Potency [18]

NC(=Nc1ccccc1)Nc1ccccc1
inactive: max response [1] -3.1% | outcome [2] | max response [3] 2.68% | outcome [3] | max response [4] -0.105% | max response [5] -0.581% | outcome [5] | outcome [6] | outcome [19] | Potency [7] | Potency [8] | Potency [10] | outcome [20] inactive [at 92 µM] | Potency [11] | Potency [12] | Potency [13] | Potency [14] | Potency [15] | Potency [16] | Potency [17] | Potency [18]

CN(C)C/C=C(/c1ccc(Br)cc1)c1cccnc1
inactive: outcome [1] | max response [2] -10.5% | outcome [3] | max response [4] -12.9% | outcome [5] | outcome [6] | Potency [7] | Potency [8] | Potency [9] | Potency [10] | outcome [20] | Potency [11] | Potency [12] | Potency [13] | Potency [14] | Potency [15] | Potency [17] | Potency [18]

C[N+](C)(C)CCOC(=O)CCC(=O)OCC[N+](C)(C)C
inactive: max response [1] 1.65% | max response [2] 4.43% | outcome [3] | max response [4] 1.17% | outcome [5] | outcome [6] | Potency [7] | Potency [8] | Potency [10] | outcome [20] | Potency [11] | Potency [12] | Potency [13] | Potency [14] | Potency [15] | Potency [16] | Potency [17] | Potency [18]

CNC1(C)C2CCC(C2)C1(C)C (stereo unspecified)
inactive: max response [1] -2.13% | max response [2] -9.06% | outcome [3] | max response [4] 0.165% | outcome [5] | outcome [6] | Potency [7] | Potency [8] | Potency [9] | Potency [10] | outcome [20] | Potency [11] | Potency [12] | Potency [13] | Potency [14] | Potency [15] | Potency [16] | Potency [17] | Potency [18]

CC(=O)Oc1cc(C(C)C)c(OCCN(C)C)cc1C
inactive: max response [1] -7.06% | outcome [2] | max response [3] 3.27% | max response [4] 3.97% | outcome [5] | outcome [19] | Potency [7] | Potency [8] | Potency [9] | Potency [10] | outcome [20] | Potency [11] | Potency [12] | Potency [13] | Potency [14] | Potency [15] | Potency [17] | Potency [18]

CC(C(=O)O)c1ccc(CC2CCCC2=O)cc1 (stereo unspecified)
inactive: max response [1] 2.29% | outcome [2] | max response [3] -3.69% | max response [4] -8.05% | max response [5] -16.1% | outcome [19] | Potency [7] | Potency [8] | Potency [9] | Potency [10] | Potency [11] | Potency [12] | Potency [13] | Potency [14] | Potency [15] | Potency [16] | Potency [17] | Potency [18]

CN1C(=O)CC[C@H]1c1cccnc1
inactive: max response [1] -11.6% | max response [2] -8.79% | outcome [3] | max response [4] 0.0726% | max response [5] -5.17% | outcome [6] | Potency [7] | Potency [8] | Potency [9] | Potency [10] | Potency [11] | Potency [12] | Potency [13] | Potency [14] | Potency [15] | Potency [16] | Potency [17] | Potency [18]

COc1cc(C(=O)OCCCN2CCCN(CCCOC(=O)c3cc(OC)c(OC)c(OC)c3)CC2)cc(OC)c1OC
active: Potency [2] 21.1 µM
inactive: max response [1] -12.1% | max response [3] 3.13% | max response [4] -1.09% | max response [5] -3.19% | Potency [7] | Potency [8] | Potency [9] | Potency [11] | Potency [13] | Potency [17] | Potency [18]

CCn1ccnc1CC1COc2ccccc2O1 (stereo unspecified)
inactive: max response [1] -3.72% | max response [3] 2.89% | max response [4] 19.9% | max response [5] -3.18% | Potency [7] | Potency [8] | Potency [9] | Potency [10] | Potency [11] | Potency [12] | Potency [13] | Potency [14] | Potency [15] | Potency [16] | Potency [17] | Potency [18]

O=c1[nH]c(=O)n([C@H]2C[C@H](O)[C@@H](CO)O2)cc1Br
inactive: max response [1] 0.0744% | max response [3] 2.47% | max response [4] 2.61% | max response [5] 1.37% | Potency [7] | Potency [8] | Potency [10] | Potency [13] | Potency [15] | Potency [16] | Potency [17] | Potency [18]

COc1ccc(CCN(C)CCCC(C#N)(c2cc(OC)c(OC)c(OC)c2)C(C)C)cc1OC (stereo unspecified)
inactive: max response [1] -12.1% | outcome [3] | max response [5] 0.424% | outcome [6] | Potency [7] | Potency [8] | Potency [9] | Potency [10] | Potency [11] | Potency [12] | Potency [13] | Potency [14] | Potency [15] | Potency [16] | Potency [17] | Potency [18]
